Sampled rows, rich in hits. Any-hit rate of the full collection: about 21%.
Cycloheximide cs – counter-screen hit for Shiga toxin inhibitors, cycloheximide. cell reporter, cycloheximide protein synthesis inhibition counterscreen. max response, %. 300,000 tested, 12% active. AID 2314; in the data active means max response mostly above about 13%, no sharp cut-off; inactive means mostly below about 14%; further: read at 38.3 µM for the half of the compounds with a filed dose; 0% is about no effect
Pf growth 48h – P. falciparum growth inhibition at 48 hours (one generation). AID 504832. Potency, µM (titrated, usually from 28.7 µM), for inactives: at the top dose activity change, negative = inhibition, actives largely listed as inhibitors. P. falciparum luciferase growth in erythrocytes, 48 h. 310,000 tested, 5.9% active; further: potency means the concentration at half of the fitted maximal effect; on the % scale 0 is the no-effect control and ±100 the full control effect
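Cell-based growth assay: transgenic P. falciparum expressing firefly luciferase, cultured in red cells within RPMI 1640 containing 0.5% w/v Albumax, 24 mM bicarbonate and gentamycin. A drop in luciferase activity indicates inhibition.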
HCMV antiviral – inhibitors of human cytomegalovirus. HFF cells, HCMV-luciferase reporter, 72 h; active compounds read low. activity change, negative = inhibition, % at 57.5 µM. 410,000 tested, 4.5% active; in the data active means activity change below about -60%; inconclusive means no clear call, values can overlap the other calls; inactive means above about -39%; further: on the % scale 0 is the no-effect control and ±100 the full control effect
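Two compound doses tested in HFFs infected with HCMV-luciferase, MOI 1 PFU/cell, 72 h at 37C. Lysate luminescence read with OneGlo; data normalized against buffer-only and 10uM Salinomycin inhibitor controls.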
Pf growth 96h – P. falciparum growth inhibition at 96 hours | P. falciparum luciferase reporter growth, 96 h | Potency, µM (series often up to 28.7 µM), inactives show at the top dose activity change, negative = inhibition, usual class: inhibitors | 320,000 tested, 6.9% active; further: potency means the concentration at half of the fitted maximal effect; on the % scale 0 is the no-effect control and ±100 the full control effect
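96 h incubation, 37 C, 5% CO2, of luciferase-reporter P. falciparum-infected RBCs (2% hematocrit, 0.05% parasitemia final) with test compounds; endpoint luminescence.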
HCV inhibitor – HCV inhibition | Huh7.5.1 HCVcc-Cre infection, luciferase reporter, 44 h | Potency, µM (doses to about 41.8 µM), without a hit: top-dose activity change, negative = inhibition, hits mostly inhibitors | 340,000 tested, 3.4% active | AID 651820; further: potency means the concentration at half of the fitted maximal effect; on the % scale 0 is the no-effect control and ±100 the full control effect
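Whole-lifecycle infectious HCVcc-Cre system; cells 1,000/well, compound then virus (~0.5 moi) added 4 h after plating, 44 h culture. Luciferase read 15 sec following 15 min substrate incubation, room temp.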
Shiga toxin inh – blocks Shiga toxin action in Vero cells | Vero cells, Shiga toxin protein synthesis inhibition reporter | inhibition, % at 38.7 µM | AID 2315 | 290,000 tested, 9.2% active; in the data active means inhibition mostly above about 28%, no sharp cut-off; inactive means mostly below about 43%; further: 0% is about no effect
An asterisk follows results filed as active; ? = inconclusive; . = no result given; [ ] = another dose, or the depositor's remark. Unless noted, the call rests on the fitted dose curve; in most records, active means well fitted inhibition curve with a large enough effect; inconclusive means small, poorly fitted or top-dose-only effect, or another doubt; inactive means no such curve, though single readings can be large or run the other way.

SMILES	Cycloheximide cs	Pf growth 48h	HCMV antiviral	Pf growth 96h	HCV inhibitor	Shiga toxin inh
COC(=O)c1c(CSc2cccc(C)c2)noc1C(=O)NCc1ccco1	21.5*	2.62µM*	0.9	48.1%	-0.9%	23.3
NC(=O)CC[C@H](NC(=O)c1ccc(F)cc1)C(=O)OCC(=O)NCc1ccc2c(c1)OCO2	.	.	10.1	.	19.5%	.
CC(=O)N[C@H]1CSSC[C@@H](C(=O)N2CCC[C@H]2C(=O)N2CCC[C@H]2C(=O)N[C@@H](CCCCN)C(=O)N[C@@H](CC(=O)O)C(N)=O)NC(=O)CNC(=O)[C@H](Cc2c[nH]c3ccccc23)NC(=O)[C@H](CCCNC(=N)N)NC(=O)[C@@H](Cc2ccc(Cl)c(Cl)c2)NC(=O)[C@H](Cc2cnc[nH]2)NC(=O)[C@H](CCC(=O)O)NC1=O	-7.4	.	.	.	.	-9.2
COc1ccc(C(=O)NCCc2ccccc2)cc1[N+](=O)[O-]	31.6*	45.2%	6.9	17.6%	-8.1%	50.1*
CC(C)OC(=O)CSc1ncnc2c1cnn2-c1ccccc1	0.7	.	-29.8	87.5%	12.5%	-4.5
COc1cccc(C(=O)N/N=C/c2ccc(OC3CSC3)cc2)c1	16.4	-7.7%	46.4	.	10.3%	31.3
CCc1ccc(NC(=O)c2cc(C)nn2-c2ccccc2)cc1	12.9*	-1.5%[0.00184 µM]	?	21.3%	8.6%	26.0
c1ccc(Nc2ncnc3sccc23)cc1	8.0	24.7%	-60.7*	18.3%	-15.6%	33.5
O=[N+]([O-])c1cc(C(F)(F)F)cc([N+](=O)[O-])c1N1CCN(S(=O)(=O)c2ccccc2)CC1	-3.5	?	-16.5	14.7µM*	?	-4.2
CSc1nnc(C)c(=O)n1COC(=O)COc1ccc(Cl)cc1	-5.7	2.8%	-17.1	-21.7%	4.1%	-2.6
O=[N+]([O-])c1cc(C(F)(F)F)ccc1NCCc1c[nH]c2ccccc12	10.4*	-6.9%	-24.8	9.8%	-29.3%	53.8*
COCC(=O)OC/C(O)=C(\C#N)c1nc2ccccc2[nH]1	4.9	-2.9%	-99.2*	?	-15.2%	13.6
c1ccc(-n2nnc(-c3cccnc3)n2)cc1	41.3*	182.5%	35.9	162.3%	-1.9%	43.8*
CN(CCCN1CCOCC1)C(=O)c1cc(COc2cccc(C(F)(F)F)c2)on1	-2.3	14.7%	?	-11.4%	-8.7%	8.5
C/C(=N\NS(=O)(=O)c1ccc(C)c([N+](=O)[O-])c1)c1ccc2c(c1)OCO2	26.9*	6.1%	-17.4	23.5%	15.7%	19.2
Cc1cccn2c(CNCCCn3ncc4ccccc43)c(C(=O)N3CCCCC3)nc12	-1.6	?	10.0	14.7µM*	-8.7%	-7.4
COCCNC(=O)c1ccc2c3n(nc2c1)-c1ccc(Cl)cc1CO3	7.5*	120.3%	5.8	104.7%	-19.2%	44.1*
C#CCSc1nnc(-c2cccc3ccccc23)o1	.	.	29.0	.	-16.0%	.
COc1cc(NC(=O)C2CCCN(S(=O)(=O)c3cn(C)cn3)C2)cc(OC)c1 (stereo not drawn)	.	.	-7.5	.	.	.
COc1ccccc1CNc1ncccc1[N+](=O)[O-]	1.1	-17.8%[0.00184 µM]	4.1	?	6.1%	-3.1
O=C(COc1cc(O)c2c(=O)cc(-c3ccccc3)oc2c1)c1ccccc1	-1.6	39.9%	-7.5	23.3%	-10.6%	-26.2
Cc1cccc(C)c1N1CCN(S(=O)(=O)N(C)C)CC1	-2.4	?	-38.6	?	12.4%	1.9
COc1ccc(N2CCN(S(=O)(=O)c3ccc(-c4ccno4)cc3OC)CC2)cc1	.	.	-11.8	.	.	.
CCn1c(CSc2nc(C)cc(C)n2)nnc1SCC(=O)Nc1nc(-c2ccccc2)cs1	-5.0	-24.9%	-1.0	-4.7%	?	-15.9
COc1ccc2nc(N3CCOCC3)cc(C)c2c1	32.7*	.	146.1	315.1%	?	60.6*
OC(CN1CCNCC1)Cn1c2ccccc2c2ccccc21 (stereo not drawn)	-0.3	?	?	?	-23.0%	-3.0
CCc1nnc2n1N=C(c1ccc(-c3cc(Cl)ccc3Cl)o1)CS2	-0.8	.	1.7	9.28µM*	-21.8%	-3.0

Assay outcomes as filed in PubChem.
